Potency and affinity values are given separately. Active and inactive are the calls of the source.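 Rule for the calls: active = viability loss whose fitted half-maximal concentration is at most twice the top valid tested dose; inconclusive = flat curve with 30 to 70% loss, or poor fit; inactive = the rest.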
Test: viability loss in HepG2 liver cells – cell-based, ATP luminescence, cherry-pick, set 6, cytotoxicity control, dose response (AID 1053125);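 note: negative values mean loss of viability signal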
Details: ATP luminescence (CellTiter-Glo), 72 h; series mostly up to 26 µM

SMILES | outcome
Cc1ccc(S(=O)(=O)c2cc3c(=O)n4ccccc4nc3n(C)c2=N)cc1 | inactive
O=c1oc2c(CN3CCCCC3)c(O)ccc2cc1-c1nc2ccccc2[nH]1 | inactive
Cc1ccc(S(=O)(=O)CCC(=O)OCC(=O)Nc2cccc(S(=O)(=O)N3CCCCC3)c2)cc1 | inactive
CCOC(=O)c1c2ccc(OCC(=O)NN)cc2n2ccccc12 | inactive
Cc1ccc2[nH]c3ccccc3c(=O)c2c1 | inactive
O=C(O)C1=CC[C@@H](c2ccc(Cl)cc2)N(S(=O)(=O)c2ccc(Cl)cc2)[C@H]1c1ccc(F)cc1 | inactive
C=CCN1C(=S)CC(c2ccccc2)=Nc2ccccc21 | inactive
CCOc1ccc(S(=O)(=O)Nc2ccc(C(=O)N(CC)CC(=O)NCc3cccs3)cc2)cc1 | inactive
CCOC(=O)c1cc2c(=O)n3ccccc3nc2n(Cc2ccc(Cl)cc2)c1=N | inactive
N#Cc1ccc(OCC(=O)OCC(=O)N2CCc3ccccc32)cc1 | inactive
CCC(Sc1nc(N)c(NC(=O)c2ccc(OC)cc2)c(=O)[nH]1)C(=O)O (stereo not given) | inactive
Cc1ccc2c(c1)N(C(=O)CCC(=O)NCCCN1CCOCC1)CC(C)O2 (stereo not given) | inactive
O=C(NCc1ccc(F)cc1)C1CCCN1C(=O)Nc1cccc(F)c1 (stereo not given) | inactive
[O-]/[N+](=C/c1ccccc1)c1ccccc1 | inactive
Cc1ccc(-n2c(C)cc(/C=N/NC(=O)Cn3c4ccccc4c(=O)c4ccccc43)c2C)cc1 | inactive
COc1ccccc1OCc1ccc(C(=O)N(C)c2ccccc2)o1 | inactive
CCOC(=O)C1=CN(CC2CCCO2)C=C(C(=O)OCC)C1c1ccccc1C(F)(F)F (stereo not given) | inactive
C[C@H](NC(=O)c1nc[nH]c1C(=O)N[C@@H](Cc1ccccc1)C(=O)OC(C)(C)C)C(=O)OCc1ccccc1 | inactive

SMILES | outcome
O=C(Cn1ccc([N+](=O)[O-])n1)N1CCCCCC1 | inactive
O=C(COC(=O)c1cc(S(=O)(=O)N2CCCCC2)ccc1N1CCOCC1)c1ccccc1Cl | inactive
CC1(C)CC(=O)C2=C(C1)OC(N)=C(C#N)[C@@H]2c1ccccc1[N+](=O)[O-] | inactive
COc1c(Cl)cc(-c2noc(C)c2C(=O)NCc2ccc3c(c2)OCO3)cc1Cl | inactive
Cc1ccc(C(=O)OCC(=O)Nc2c(C)nn(-c3ccccc3)c2C)c(O)c1 | inactive
CC(C)CCn1c(CN2CC(C)OC(C)C2)nc2c1c(=O)n(C)c(=O)n2C (stereo not given) | inactive
COc1ccccc1NS(=O)(=O)c1cc(NC(=O)CCNC(C)=O)ccc1C | inactive
CCN(CC)c1ccc2c(C)c(Cl)c(=O)oc2c1 | inactive
Cc1nc2ccccc2c2oc(C(=O)NCCCN3CCC(C)CC3)cc12 | inactive
CCN(c1ccccc1)S(=O)(=O)c1ccc(OC)c(NC(=O)CN(C)C)c1 | inactive
CCNc1nc2nc3ccc(C)cn3c(=O)c2cc1C(=O)NCC1CCCO1 (stereo not given) | inactive
CN(C)/C=C/C(=O)c1c(F)cccc1F | inactive
CCOc1ccc(C(=O)c2cc3ccc(O)cc3oc2=O)cc1 | inactive
Cc1oc(/N=C/c2ccc(F)cc2)c(C#N)c1C | inactive
CN1CCc2c(sc(NC(=O)Cc3ccccc3)c2C#N)C1 | inactive
O=C1CCc2cc(S(=O)(=O)NC(Cc3ccccc3)C(=O)NCCC3=CCCCC3)ccc2N1 (stereo not given) | inactive
COc1ccccc1C1C2=C(CC(C)(C)CC2=O)N(CC(=O)O)C2=C1C(=O)CC(C)(C)C2 | inactive
